From PubChem BioAssay AID687041 (Broad Institute, 2013)
Entries with a potency or affinity are not part of this list.

assay: endogenous miR-122 level reduction, dose response, orthogonal assay for miR-122 inhibitor project, cell-based, Huh7, RT-qPCR, dry powder (AID 687041); conditions: Huh7 miR-122 level, 48 h; series mostly up to 35 µM; relative miR-122 level (fraction of control): at the top concentration;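 active means compounds lowering miR-122 whose fitted half-maximal concentration is at most twice the top tested dose; inconclusive means flat fit with moderate reduction, or poor fit quality; inactive means the rest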

Relative miR-122 level (fraction of control), inactive:
O=S(=O)(Nc1cccc2[nH]ncc12)c1ccc(F)c2ncccc12 0.846
Cc1ccc(C)c(S(=O)(=O)Nc2ccc(-n3cnnn3)cc2)c1 0.901
CCCCNS(=O)(=O)c1ccc2nc(-c3cccnc3)cc(C(=O)NC(C)CC)c2c1 (configuration not stated) 0.978
COc1ccc(C)cc1NS(=O)(=O)c1ccc2c(c1)N(C)CCO2 0.687
COc1ccc(S(=O)(=O)NCCN2CCOCC2)c2ccccc12 0.954
Nc1c(S(=O)(=O)c2cccs2)c2nc3ccccc3nc2n1Cc1ccccc1 0.7
Cc1ccc(C(=O)C2Oc3ccccc3C3CC(c4ccc(C)cc4)=NN23)cc1 (configuration not stated) 0.992
CN1C(=O)c2cccc3c(S(=O)(=O)NCCc4ccccc4)ccc1c23 0.827
O=C(Nc1ccc2ccccc2c1)c1ccc(Cl)cc1Cl 2.03
COc1cccc(N2CCN(C(=O)c3oc4ccccc4c3NC(=O)CCc3cc(OC)no3)CC2)c1 0.682
CCOc1cc(C)c(S(=O)(=O)NC2CCCCC2)cc1C 0.676
Cc1cc(S(=O)(=O)NC2CCCCC2)c(C)s1 1.16
